# Screening data as filed in PubChem.
# Sampled rows, rich in hits. Any-hit rate of the full collection: about 1.4%.
# ERAP1 inh: human ERAP1 aminopeptidase inhibitors, primary screen, biochemical, single point, plate reader; recombinant ERAP1, Leu-AMC fluorescence, 60 min; Endoplasmic reticulum aminopeptidase 1 (Homo sapiens), Q9NZ08; hit rate 0.15% among 340,000; inhibition, % at 10.7 µM;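 active means mean replicate inhibition of at least 30%, or all replicates individually reaching that 30% level; inactive means mean below 30% and not every replicate reaching it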;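 further: 0% = neutral control wells and 100% = L-leucinethiol positive control wells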
# RAD52 anneal inh: RAD52 DNA annealing inhibitors, primary screen, biochemical, FRET, single point, set 2. hit rate 0.46% among 360,000. DNA repair protein RAD52 homolog (Homo sapiens), P43351. inhibition, % at 18.7 µM. recombinant RAD52 DNA annealing, FRET fluorescence;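 active means every replicate showing at least 50% inhibition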
# AF4-AF9 inh: inhibitors of AF4 peptide binding to AF9, primary screen, biochemical, AlphaScreen, biotin-AF4 peptide, FLAG-AF9, single point | Protein AF-9 (Homo sapiens), P42568 | inhibition, % at 10 µM | hit rate 0.47% among 350,000 | AID 651704, 2012;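 active means every replicate reaching a set inhibition limit, whatever the replicate mean, cut at about 25% in these data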;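 further: 0% = plate neutral control median and 100% = total signal loss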
# Target sequence (P42568 whole entry, looked up): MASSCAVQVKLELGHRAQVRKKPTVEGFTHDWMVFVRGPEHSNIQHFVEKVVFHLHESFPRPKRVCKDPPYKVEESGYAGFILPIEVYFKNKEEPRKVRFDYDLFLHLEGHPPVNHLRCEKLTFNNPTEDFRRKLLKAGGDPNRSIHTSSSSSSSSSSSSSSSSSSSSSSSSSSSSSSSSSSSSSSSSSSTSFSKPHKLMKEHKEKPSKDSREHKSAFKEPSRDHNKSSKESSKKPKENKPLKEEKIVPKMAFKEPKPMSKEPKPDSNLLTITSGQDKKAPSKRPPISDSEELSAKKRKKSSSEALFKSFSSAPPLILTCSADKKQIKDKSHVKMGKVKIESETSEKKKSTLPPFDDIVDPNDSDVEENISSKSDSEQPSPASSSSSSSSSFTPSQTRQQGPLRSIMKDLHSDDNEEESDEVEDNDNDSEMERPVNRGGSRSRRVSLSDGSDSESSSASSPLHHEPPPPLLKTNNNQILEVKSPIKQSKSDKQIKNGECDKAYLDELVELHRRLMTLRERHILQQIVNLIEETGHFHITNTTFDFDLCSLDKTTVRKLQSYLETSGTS
# INS-1E GSIS act: GLuc luminescence reporter in INS-1E cells, primary screen for activators of glucose-dependent secretion of insulin; activation, % at 16.6 µM; AID 743287, 2014; INS-1E GLuc reporter insulin secretion, 2-3 h; hit rate 0.61% among 370,000;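 active means lowest replicate activation of at least 40%, so every replicate reaches that level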;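 further: 0% = median of neutral control wells and 100% = median of IBMX positive control wells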
# PGC1a acetyl inh: inhibitors of PGC1a acetylation signal, primary screen, cell-based, U2OS, AlphaScreen, inhibitor mode | AlphaScreen anti-acetyl-lysine; with virally co-expressed GCN5 acetyltransferase | hit rate 0.17% among 350,000 | AID 651687, 2012 | inhibition, % at 15.6 µM;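 active means every replicate shows inhibition of at least 40%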;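 further: 0% = neutral control wells and 100% = positive control wells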
# RAD54 inh: inhibitors of human RAD54 branch migration, primary screen, biochemical, fluorescence, single point; DNA repair and recombination protein RAD54-like (Homo sapiens), Q92698; RAD54 Holliday junction branch migration, FAM/BHQ fluorescence; inhibition, % at 10.4 µM; hit rate 0.14% among 360,000;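 active means mean normalized replicate activity at least 40 and at least half of replicates scoring 40 or more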;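 further: 0% = median of neutral control wells and 100% = median of positive control wells; inhibitors cause a drop in the FAM fluorescence signal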
# The depositor's hits bear a star; u = inconclusive; x = no result shown.
SMILES,ERAP1 inh,RAD52 anneal inh,AF4-AF9 inh,INS-1E GSIS act,PGC1a acetyl inh,RAD54 inh
CC(=O)CSc1nc2c(c(=O)[nH]c(=O)n2C)n1Cc1ccccc1Cl,-0.9,-7.0,-3.5,59.3*,0.1,3.3
COCC(=O)Nc1ccc2c(c1)C(=O)N(C)[C@H]1CC[C@@H](CC(=O)NCCc3ccccc3)O[C@H]1CO2,2.1,6.9,-1.6,-0.3,-4.6,6.3
Cc1nc2c(=O)n(C)c(=O)n(C)c2nc1Cl,0.9,8.4,-1.2,95.9*,x,x
O=C(c1cccs1)N1CCC2(O)CCCCC2C1c1ccc(F)cc1 (stereo not drawn),x,x,x,53.8*,x,x
CN(C)C(=O)[C@H]1[C@H](CO)[C@H]2Cn3c(ccc(-c4cccc(F)c4)c3=O)[C@H]2N1C(=O)c1ccccn1,-0.6,-4.6,-1.3,24.1,x,-9.1
C[C@@H]1CN([C@@H](C)CO)C(=O)c2cc(-c3ccc(F)cc3)cnc2O[C@H]1CN(C)C(=O)Nc1ccc(F)cc1,x,x,x,-23.4,5.3,x
CN(C)C(=O)c1cccc(-c2cnc3c(NC=O)cc(-c4ccccc4F)cn23)c1,5.0,-54.9,1.7,-1.3,-17.9,3.6
CCN(c1ccccc1)c1nc(Cl)nc2c1cnn2C,-5.4,-28.6,-14.0,45.6*,7.3,5.6
C[C@@H]1CN([C@@H](C)CO)C(=O)c2cc(Br)cnc2O[C@@H]1CN(C)CC1CCCC1,0.0,-6.2,-2.2,7.6,1.0,6.5
CON(C)C(=O)[C@H]1C[C@@H]2[C@H](C[C@@H](c3ccccc3)[C@H]1C)N(c1ccc(F)cc1)C(=O)N2CCCOc1ccccc1,-0.9,-41.6,-4.3,-13.4,x,x
COc1ccc(-c2nc(C#N)c(N3CCC(C)CC3)o2)cc1,-1.0,-10.9,0.8,-5.9,-3.4,1.0
CN(C)C(=O)c1cccc(-c2ccc3c(c2)[C@@H]2[C@@H](CCN2C(=O)C2CCCCC2)[C@H](CO)N3)c1,x,x,x,16.8,-8.9,-4.5
CO[C@H]1CN(C)C(=O)c2ccc(NC(=O)c3ccc(F)cc3)cc2OC[C@H](C)N(C(C)=O)C[C@H]1C,x,x,x,2.9,-5.3,x
O=C(c1ccncc1)N1C[C@@H]2N[C@H](C1)C2c1ccc(/C=C/c2ccccc2)cc1 (stereo partly drawn),-2.4,4.4,10.4,3.3,-12.8,x
CC(C)Cc1nc2n[nH]c(N)c2c2c1COC(C)(C)C2,x,x,x,80.2*,4.3,x
C[C@@H]1CN([C@@H](C)CO)C(=O)c2cc(NC(=O)Nc3ccc(F)cc3)ccc2O[C@@H]1CN(C)CC1CCCCC1,-1.9,10.5,0.7,-9.4,x,1.6
CC(=O)Nc1cc(OC(C)=O)c2nonc2c1OC(C)=O,x,x,x,x,44.2*,2.5
Cc1ccc(-c2nnc3sc(-c4ccncc4)nn23)cc1,x,x,x,67.5*,-2.6,-6.0
O=C(CSc1nnc(-c2ccco2)n1-c1ccccc1)Nc1c(Cl)cc(Cl)cc1C(=O)O,3.3,-7.3,4.6,18.7,52.4*,5.6
CN(C)c1ncnc2c1ccn2C1OC(CO)C(O)C1O (stereo not drawn),-0.5,4.8,2.0,-4.6,52.5*,-1.9
Cc1cc(N=Nc2ccc(C)c(N=Nc3cc(C)c(N)cc3N)c2)c(N)cc1N,-0.4,79.8*,63.0*,-9.4,x,100.6*
COc1ccc(NC(=O)Nc2ccc3c(c2)CC(=O)N([C@@H](C)CO)C[C@H](C)[C@H](CN(C)Cc2ccc(Oc4ccccc4)cc2)O3)cc1,-1.8,26.4,-0.7,-7.1,-7.5,6.2
CC1=CC(C)(C)N(C(=O)c2ccccc2)c2ccc(C)cc21,x,x,x,x,-13.4,-1.2
COc1ccc(CNC(=O)C[C@H]2C=C[C@H](NC(=O)c3ccc4c(c3)OCO4)[C@H](CO)O2)cc1,1.9,6.9,-5.8,6.2,4.6,x
C[C@H](CO)N1C[C@H](C)[C@@H](CN(C)Cc2ccccc2F)Oc2ncc(/C=C/c3ccccc3)cc2C1=O,1.4,1.9,27.8*,-12.5,-31.1,4.9
SMILES,ERAP1 inh,RAD52 anneal inh,AF4-AF9 inh,INS-1E GSIS act,PGC1a acetyl inh,RAD54 inh
CC(C)CC(NC(=O)c1ccc(Cl)cc1)C(=O)OCC(=O)c1ccc2c(c1)NC(=O)CO2 (stereo not drawn),x,x,x,460.6*,u,1.4
COc1ccc(NC(=O)N2CCCCN3[C@@H](CO)[C@H](c4ccc(C5=CCCCC5)cc4)[C@@H]3C2)cc1,-0.8,71.2*,21.0,-25.8,-16.9,1.5
COCC(=O)N(C)C[C@@H]1Oc2cc(-c3ccccc3)ccc2S(=O)(=O)N([C@H](C)CO)C[C@H]1C,-1.7,-0.3,-2.1,16.1,-6.3,0.5
Cc1cc(C)cc(C(=O)NC(=S)Nc2ccc(-c3cc4ccccc4oc3=O)cc2)c1,x,x,x,42.0*,x,-0.7
C[C@H]1CN(C)C(=O)c2cccc(N(C)C)c2O[C@H]1CN(C)C,x,x,x,0.7,x,x
O=C(C[C@H]1CC[C@@H]2[C@H](COC[C@H](O)CN2S(=O)(=O)c2cccc(F)c2)O1)Nc1ccccc1,-2.6,-3.6,-2.5,-16.7,6.5,-2.3
CCn1nc2cc(C(=O)NCCc3cccs3)ccc2c1OC,-4.9,-12.9,25.9*,x,1.6,-6.6
CO[C@@H]1CN(C)C(=O)c2ccc(NC(C)=O)cc2OC[C@H](C)N(C(=O)CN(C)C)C[C@H]1C,x,x,x,-2.1,11.6,-2.2
COc1ccc(-c2nnn(CC(=O)N3CCN(c4ccc(F)cc4)CC3)n2)cc1,-0.6,-13.5,-1.2,10.8,-0.6,-11.8
COc1ccc(-c2nc(C)ncc2N=Nc2ccccc2)cc1,x,x,x,x,6.0,2.1
O=C(C[C@H]1C[C@H]2c3cc(NS(=O)(=O)c4ccc(F)cc4)ccc3O[C@H]2[C@H](CO)O1)NCc1ccc(-c2ccccc2)cc1,1.5,-3.7,0.2,-11.0,5.9,5.4
C=CCn1c(SCC(=O)N2CCCCC2)nnc1-c1ccncc1,3.4,-12.9,-2.8,3.9,x,x
CCn1cc(C(=O)NC(=S)Nc2sc3c(c2C(=O)OC)CCCCCC3)cn1,x,x,x,74.0*,x,-2.1
O=c1[nH]nc(-c2ccccc2)c2ccccc12,-3.3,-23.9,-7.7,65.9*,3.1,4.5
COc1ccc(CCNC(=O)Cn2c(=O)oc3ccccc32)cc1OC,x,x,x,x,2.3,-5.1
C[C@@H]1CCCCO[C@H](CN(C)S(=O)(=O)c2ccc(F)cc2)[C@H](C)CN([C@H](C)CO)C(=O)c2cc(NC(=O)C3CCCCC3)ccc2O1,0.4,5.4,0.4,-4.1,-6.0,-1.3
Nc1ccc(S(=O)(=O)Nc2nccc(/C=C/c3cccc(Br)c3)n2)cc1,-1.1,-14.8,-1.5,-2.2,10.7,-4.9
Cc1ccc(-c2nc(C#N)c(N3CCC(C)CC3)o2)cc1,1.8,-7.3,28.1*,0.7,1.3,-13.8
Cc1ccc(-c2n[nH]c(=S)n2/N=C/c2c(C)nn(-c3ccccc3)c2C)cc1,x,x,x,203.0*,x,x
CC(C)c1c(C(=O)N/N=C/c2cccc3ccccc23)nnn1-c1nonc1N,-4.2,2.4,-0.6,74.8*,-5.5,4.4
